Screening results from PubChem.
Rows were chosen to be rich in hits. Some 5.7% of all compounds tested hit in one or more screens of this group.
hgDAF-12 ag: activates the H. glycines DAF-12 receptor ligand-binding domain; AID 687014; HEK293 GAL4-hgDAF12 UAS-luciferase reporter, agonist luminescence; normalized to butyrate control; 370,000 tested, 1.8% active; activation, % at 6.8 µM;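 active = activation above a cutoff set at the mean of all screened compounds plus 3 SD, cut at about 10% in these data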
AHR act: activators of human aryl hydrocarbon receptor; AHR-responsive luciferase reporter cells, luminescence; activation, % at 5 µM; 320,000 tested, 2.5% active; AID 2796; in the data active = activation above about 47%
DAX1 inh-1: NR0B1 (DAX1) inhibition; inhibition, % at 6.75 µM; 340,000 tested, 0.99% active; AID 504766; HEK293 Gal4-DAX1 luciferase reporter, luminescence;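 active = inhibition above the mean over all tested compounds plus 3 SD, cut at about 4.2% in these data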;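 note: inhibition shows as a rise in luminescence from relieved DAX1 repression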
ssDAF-12 act: activators of S. stercoralis DAF-12 nuclear receptor; HEK293 ssDAF-12/GRIP1 lit1-tk-luc reporter, luminescence; % of 3 µM dafachronic acid response; activation, % at 6.8 µM; 370,000 tested, 1% active; AID 652126;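 active = activation above the mean over all tested compounds plus 3 SD, cut at about 0.9% in these data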
DAX1 inh-2: blocks DAX1 repression of SF-1 activated StAR promoter. 370,000 tested, 1.1% active. HEK293T StAR-luciferase reporter, SF-1/DAX-1 repression relief. inhibition, % at 6.8 µM;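 active = inhibition above the mean over all tested compounds plus 3 SD, cut at about 3.6% in these data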;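 note: higher inhibition means more luminescence from relief of DAX-1 repression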
hcDAF-12 act: H. contortus DAF-12 activation, primary screen; HEK293 hcDAF-12 lit1-tk-luc reporter, luminescence; 0% DMSO, 100% Δ7-dafachronic acid; activation, % at 6.8 µM; 370,000 tested, 1.4% active; AID 652067;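 active = activation above the mean of all tested compounds plus 3 SD, cut at about 5.5% in these data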
hgDAF12 conf: confirmation of H. glycines DAF-12 agonists; activation, % at 6.8 µM; HEK293 GAL4-hgDAF12 luciferase reporter, agonist mode; percent of butyrate response; 3,300 tested, 80% active; AID 743050; shares compounds with hgDAF-12 ag;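 active = mean activation over triplicate wells above the hit cutoff derived from the earlier primary screen, cut at about 11% in these data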
LXRb DAF12 ctr: counter-screen for DAF-12 agonists: agonists of human LXR-beta | shares compounds with hgDAF-12 ag | HEK293 Gal4-LXR luciferase reporter, 24 h | activation, % at 6.8 µM | 3,300 tested, under 10 active | AID 743051;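 active = mean activation of the triplicate above a set limit carried over from the primary screen, none filed active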
Target sequence (P55055 whole entry, looked up, the tested form may be a part): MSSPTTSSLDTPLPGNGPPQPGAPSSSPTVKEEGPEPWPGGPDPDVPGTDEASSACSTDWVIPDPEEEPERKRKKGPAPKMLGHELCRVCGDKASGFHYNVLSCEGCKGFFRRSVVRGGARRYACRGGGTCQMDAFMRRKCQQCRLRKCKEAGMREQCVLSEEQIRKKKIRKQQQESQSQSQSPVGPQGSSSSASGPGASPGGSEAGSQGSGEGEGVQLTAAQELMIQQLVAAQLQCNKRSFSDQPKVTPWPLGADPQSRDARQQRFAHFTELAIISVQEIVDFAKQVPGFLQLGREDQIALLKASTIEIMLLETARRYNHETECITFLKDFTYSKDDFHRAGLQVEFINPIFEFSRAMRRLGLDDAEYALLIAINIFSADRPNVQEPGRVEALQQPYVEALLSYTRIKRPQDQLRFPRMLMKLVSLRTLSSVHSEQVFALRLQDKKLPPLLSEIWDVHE
Hits are given with their value; i = inactive; nt = not tested or not shown.

SMILES	hgDAF-12 ag	AHR act	DAX1 inh-1	ssDAF-12 act	DAX1 inh-2	hcDAF-12 act	hgDAF12 conf	LXRb DAF12 ctr
CCN(CC)S(=O)(=O)c1ccc(N2CCCC2)c(NC(=O)c2nn(C)c(=O)c3ccccc23)c1	i	i	i	i	i	i	nt	nt
CCN1CCN(C(=O)CN(c2ccc(F)cc2)S(=O)(=O)c2ccc(OC)c(OC)c2)CC1	i	i	i	i	i	i	nt	nt
CN(C)S(=O)(=O)c1ccc2nc(NC(=O)c3cccs3)sc2c1	15	i	i	i	3.8	5.6	19	i
C/C(=N/NC(=O)c1ccc(Br)o1)c1ccncc1	17.9	50.0	5.7	i	i	i	i	i
CCC(=O)NCCc1nc2cc(NC(=O)c3ccco3)ccc2n1C	i	i	i	i	i	i	nt	nt
Cc1ccc(CSc2ncnc3c2cnn3-c2ccccc2)cc1	i	i	i	i	i	i	nt	nt
COc1ccc(NC(=O)/C=C/c2ccccc2)c([N+](=O)[O-])c1	15.6	i	i	i	i	i	12.0	i
O=C(Nc1ccc2ccccc2c1)C1CC2CCC1C2 (stereo not given)	15	nt	nt	i	nt	i	12	i
O=C(Cc1cccc2ccccc12)NC(=S)Nc1cccc(C(=O)O)c1	i	i	i	i	i	i	nt	nt
COc1ccc(CN2C(=O)CCC2(C)c2nnnn2C2CCCCC2)cc1 (stereo not given)	i	nt	nt	i	i	i	nt	nt
Fc1ccc2nc(Nc3ccccc3)sc2c1	19	i	i	i	i	i	14	i
CCC(CC)NCC(O)COc1ccc(Br)cc1 (stereo not given)	i	i	i	i	i	i	nt	nt
O=C(NC1=NCCS1)c1ccc(Br)s1	14.3	i	i	i	3.8	6.0	13.4	i
Cc1cc(N2CCOCC2)ccc1/C=C1/SC(=O)NC1=O	15.7	i	i	i	i	i	i	i
O=C(O)c1ccc(-c2sc(Nc3ccccc3)n[n+]2-c2ccccc2)cc1	i	i	i	i	i	i	nt	nt
COCCn1c(C)cc(C(=O)Cn2nc(C(=O)O)c3ccccc3c2=O)c1C	14	i	i	i	i	i	12	i
COc1cc(CNc2ccc3c(c2)CCC3)cc(OC)c1O	i	i	i	i	i	i	nt	nt
Cc1ccccc1NC(=S)N/N=C/c1ccc(O)cc1O	20	i	i	i	i	i	i	i
COc1ccc(CCNc2nc(-c3ccc(O)cc3)cs2)cc1OC	i	i	i	i	i	i	nt	nt
COc1ccc(C(C#N)N2N=C(C)CC2c2ccccc2)cc1 (stereo not given)	i	i	i	i	i	i	nt	nt
Cc1ccc(CSc2nc3c(c(=O)[nH]2)CCC3)cc1	i	i	i	i	i	i	nt	nt
C(=C\c1nc(-c2cccnc2)no1)/c1ccccc1	13	i	i	1.0	i	i	12	i
Cc1cnc(C(=O)OCC(=O)Nc2cc(-c3ccccc3)nn2-c2ccccc2)cn1	i	i	i	i	i	i	nt	nt
c1ccc2c(c1)c1cccc3ccc4cccc2c4c31	i	i	i	i	i	i	nt	nt
CC1CCc2c(C(=O)Nc3ccccn3)csc2C1 (stereo not given)	17.2	i	i	i	i	i	11.6	i
SMILES	hgDAF-12 ag	AHR act	DAX1 inh-1	ssDAF-12 act	DAX1 inh-2	hcDAF-12 act	hgDAF12 conf	LXRb DAF12 ctr
O=C(COC(=O)c1cc(=O)[nH]c2ccccc12)NCCc1ccccc1	i	i	i	i	i	i	nt	nt
C=CCC[C@H](Cc1ccc(F)cc1)C(=O)OC[C@H](C)NC(=O)[C@@H](CC=C)CC(=O)N[C@H](CO)Cc1ccccc1	i	i	i	i	i	i	nt	nt
CC(=O)Oc1ccc(N(C(C)=O)S(=O)(=O)c2ccc(C)c([N+](=O)[O-])c2)cc1	i	i	i	i	i	i	nt	nt
C/C(=N\NC(=O)c1nn(C)cc1Br)c1cccc(NC(=O)c2ccncc2)c1	17.9	i	i	i	i	i	i	i
Cc1cc2ncn(C3CC(=O)N(Cc4ccc(N5CCCC5=O)cc4)C3=O)c2cc1C (stereo not given)	i	i	i	i	i	i	nt	nt
COc1ccc(OCC(=O)Nc2cc(OC)ccc2N2CCCCC2)cc1	i	i	i	i	i	i	nt	nt
S=c1[nH]c(-c2ccccc2)cn1/N=C/c1cccs1	14	67	i	i	i	5.6	i	i
CC1(C)Cc2cccc(OCC(=O)NCCOc3ccccc3)c2O1	i	i	i	i	i	i	nt	nt
CN(C)C=Nc1ncc2c([nH]c3ccccc32)c1C#N	22	i	i	i	i	i	i	i
Clc1ccccc1/C=C/c1nc(-c2cccnc2)no1	i	i	i	i	i	i	nt	nt
CNc1nc(-c2ccc3c(c2)CCN3C(=O)c2ccccc2F)cs1	23	nt	i	i	3.9	i	18	i
Nc1nccc(-c2cccs2)n1	i	i	i	i	i	i	nt	nt
CC(OC(=O)Cn1[nH]c(=O)c2ccccc2c1=O)C(=O)Nc1ccc(F)cc1 (stereo not given)	i	i	i	i	i	i	nt	nt
O=C(O)C1(c2ccccc2)CCN(S(=O)(=O)c2cccc(Cl)c2)CC1	i	i	i	i	i	i	nt	nt
C/C(=N\NC(=O)c1ccn(C)n1)c1cccc(NC(=O)c2ccc(C)s2)c1	14.5	i	i	i	i	i	i	i
Cc1cc(-c2nc3cccnc3s2)ccc1NS(=O)(=O)c1cccs1	13.6	69.6	i	i	4.4	6.5	12.8	i
CC1(C)CC(=O)c2cc(N=C/C(C(=O)c3ccccc3)=C(\O)c3ccccc3)c(=O)oc2C1	14.3	i	5.1	i	i	i	i	i
CSCCNC(=O)c1ccc(C(C)(C)C)cc1	16	i	i	1.1	i	i	16	i
CN1CCc2c(sc(NC(=O)c3ccc([N+](=O)[O-])o3)c2C(N)=O)C1	i	i	i	i	i	i	nt	nt
CCN(CC)C(=O)c1cccc(NC(=O)c2cc(-c3ccccn3)nc3ccccc23)c1	i	i	i	i	i	i	nt	nt
C/C(=N\NC(=O)c1nn(C)c(C)c1Br)c1ccc(NC(=O)c2ccc(C)s2)cc1	17.4	i	i	i	i	i	i	i
O=C(O)c1[nH]c2ccccc2c1C(c1c(F)cccc1Cl)c1c(C(=O)O)[nH]c2ccccc12	i	i	i	i	i	i	nt	nt
Nc1ccccc1N=Cc1ccc(-c2cccc(Cl)c2)o1	21.7	77.9	i	1.3	i	i	15.3	i
CCc1ccc(CCNC(=O)OCCCN2CCC3(CCC(C)CC3)C2=O)cc1 (stereo not given)	i	nt	nt	i	i	i	nt	nt
